{
  "source": "the supplement of paper PMC12632987",
  "binders": {"B1": {"name": "traf2_out_3_89_2291 (protein)", "chain": "SMEKEKKIKEAKERAERYVKGFEKNARRVAKEMLEEGHSLETLRGVLEAARTAIVETFGETLKEEGIDKETRDKILEELKKKLDEIVEEVVEEAKKRREE"}, "B2": {"name": "traf2_out_11_169_862 (protein)", "chain": "KEEEFNRKLIDFALEVEDEAKKKLKEFALKLAKEAGLDVAEVEAIFEKHKNSSLSAIASALIEYFRSKGKEEEAEKILKKHDELKEEINKKVSEKIKELK"}, "B3": {"name": "traf2_out_16_177_1458 (protein)", "chain": "ELDRVMDRLVILSLIRRAALEIVRSNSPEAERYLAEARAEAEAAGDEEGLARIARIEELAAQNTPEARAELRALAAEAQREAQRLANEAERLIRERAAAE"}, "B4": {"name": "traf2_out_20_38_2035 (protein)", "chain": "SEEEEEEEKLEEIIEVANEAYDEYMAWIAERKAAGKTVEEIAEEAKEEVKELLSKVGLEEEAEILIEDIDRALSSPDAERLIARTLARAVALVKQKELNK"}, "B5": {"name": "traf2_out_20_38_2034 (protein)", "chain": "SMEEEEEEKLEEIIEVANEALDKYEAEIAKWKAEGKTVEEIAEEAKKKVKELLSKVGLEEEAKILIEEIDLALSSPDAERLIARTLARAEALVKQKELNE"}, "B6": {"name": "traf2_out_1_71_1752 (protein)", "chain": "SPEAEKAEKALEDMAKSIAEGMKTEEALERYLEAFRNHIKRVKALAKANKDDEAVKAGSIADLNLEAELLEKIAKYVDEESKKKLEELAKEAKKAAEEIK"}, "B7": {"name": "traf2_out_13_95_1034 (protein)", "chain": "SRELAEKIMEIADEAEEKILKLLEEKSKELADDPEMVKVLEEARRLALTRGVNEAIHLLREASERFPEYKEELDKLIEEIEKIREEAGKKVAELIKEEEE"}, "B8": {"name": "traf2_out_20_38_2036 (protein)", "chain": "SMEEEEEEKLEEIIRVANEAYDAYEAEIAALKAAGKTVEEIAAIAKERVRELLSKVGLEEEAEILVEDIDLALSSPEAERLIARILARAEAKVKQKELNE"}, "B9": {"name": "traf2_out_20_38_2022 (protein)", "chain": "SEEEEEKKKLEELVKVANEAYDEYTARFAEWKAAGKTVEEIAEEVKERIRELLTAAGLEEEAEILIEEVDLALKSPEAERLLVRTLARAVALVHQKELQK"}, "B10": {"name": "traf2_out_13_95_1078 (protein)", "chain": "SAEANKKIMEIADEMLEKSLKILKELSKKVADNPEMKAAVEEAIHLAETQGINAAIHLLEKLSEANPEYKELLDEAIKKLKEIKEEAGKKVAEILKEEKE"}, "B11": {"name": "traf2_out_11_155_677 (protein)", "chain": "EKKREINNALVDEMAAIDDATRAALDAIVDAAAAAHPEHAAALRAARDATRPYPGSSRGRALAALFRELGLEDYAAQVEALLAAAQKEKNAALKAHEAKL"}, "B12": {"name": "traf2_out_20_3_2096 (protein)", "chain": "EELKKELEKALEEAEKLIKEAIKLADEETAKKLKELLKKLKEAKELPLDDQLVELSEVRRELLELAEKAKKEGKEELAKILEEAADKINRAMNLAYKIIE"}, "B13": {"name": "traf2_out_17_178_1700 (protein)", "chain": "SKEEIRKKISELTDELIDHADRYGTALLARLRAEGVLSPEELAALDAALASGSNRTLLATAEELIPRSAASPETRALLAEWRAETREIAKKIAEAYEKYE"}, "B14": {"name": "traf2_out_18_167_1855 (protein)", "chain": "EEELKKKLEEATDELVKLSEVKRLARTALQLLETDPAAFPAAKAALIAALRAHGELAHLADRLEAAPPEEQPAVLEEIVEEAQRLANEKYKEIEELRKKL"}, "B15": {"name": "traf2_out_5_63_2338 (protein)", "chain": "SEREELTALAREADRAVRAILEALKAGKREEARKLVEEVAKDPELLRTAIGIARAELKYYSLQPEKKEEEKIAKELLKLLEEAAKRREEEERREREEALA"}, "B16": {"name": "traf2_out_17_178_1715 (protein)", "chain": "TKEAARAEISAATDEMIDLAEAAAARLLAIAEAEGSLSPEELAELRRARRLGSARTTRALMRRAIPRSPSAAEVQALLDDFEKRYAELSKKIAEALKKYE"}, "B17": {"name": "traf2_out_15_180_1332 (protein)", "chain": "MTEEELEKRIELVAEVADEADERVREELAAAGVTSPEHLALARSGVRAVITHVFAGWEEEAEEVEEIVAARLPEELRPLFRRLVEEARRRAEEALERLKK"}, "B18": {"name": "traf2_out_6_3_2519 (protein)", "chain": "MEESLREDARTVLKNMGITTAEQLLRLVKAEVNAVKKLVSRKDVDRADLAGAESVLALTRAMVEVAAEELPDLTEEQKAEMLELIEEAEKLVEEKRKELE"}, "B19": {"name": "traf2_out_6_3_2518 (protein)", "chain": "MEESIRRDAAKVLENMGITTAEQLLRLVKANVNAVKKLVSRKDVDRADLAGAESVLNLTRAMVEVAAETLPDLTEEQKAEMLALIEEARELVEKKRKELE"}, "B20": {"name": "traf2_out_6_3_2529 (protein)", "chain": "SEEKLREDARTILENMGITTAEQLLRLVKAEVNAVKQLVSRPDVDRADLAGARSVLALTRAMVEVAAETLPSLTPEQAEEALALIDETEKLVEKREKELE"}, "B21": {"name": "traf2_out_20_3_2058 (protein)", "chain": "SELDEEIEKKTKELEKKLAELAKLLPPEEAAELAKAWAEVKKAAKEGLEEFLIAVSKLRRLLLELSEEARARGDEKTAKLLEEAAEIAQEIAHLIYKKIE"}, "B22": {"name": "traf2_out_1_158_906 (protein)", "chain": "STAVNTLYAVATSIADVYAELAKERGLEKAAALLEKLKEDIKELYEKNKNASLEEFAKKVLELIEEKEKESESLPEEDKALVDIAFRQIKSGVEQVVKLA"}, "B23": {"name": "traf2_out_16_177_1453 (protein)", "chain": "ELDRLMDRLVILSELRRAALLAVEGRGDEYREHLARARELAEEAGDEEALALADRIEALIAENTPEAKEELKKLAEELQKEAQKLALEAEKLIKERAKEE"}, "B24": {"name": "traf2_out_11_169_827 (protein)", "chain": "EEAEKNRKINDKALELEDKAKKEFKEFVLKLAKEDGLDVEEIKKIFEENKNKSLSAQAAAVIEYFKSKGKEEAAKKVLEKYEELKEKINKEVTAFIKELE"}, "B25": {"name": "traf2_out_11_155_748 (protein)", "chain": "EERRKLLQEMNDKITELFDKAREEALKIAEEAAKKHPEHAEEIKKKIEETKGFSYRSFILSMIELFEELGLEEEAKKLKELLEKTQKEANKIVQETEKKL"}, "B26": {"name": "traf2_out_20_3_2118 (protein)", "chain": "EELEEELEKELEEALKLLKEAAKLADKKTAKKLEKLAKRLKESRKLSPSDRLVVVSEVRREVRRLRLEAEKKGDKKLAKVLDEAAEELNRAANLLMKIIE"}, "B27": {"name": "traf2_out_13_95_1130 (protein)", "chain": "SRETAEKIMEIADEMLDKVLEILKELLKKFEKAGVGVEEIKEAIYLAEHQSINEAIKLLEELAKKYPEFKEELNKAIEEIKKLRREAGKKVAEILKEEKE"}, "B28": {"name": "traf2_out_11_79_936 (protein)", "chain": "EEKRQELLKKLEEALKLLKELLEKMKAGTISEEERKEMLDEIERLLQRAAQLALELGLSDTLVEISEAKRHVRLAYSGDLEALEKAIKELEEAIKLVEEA"}, "B29": {"name": "traf2_out_17_162_1640 (protein)", "chain": "SPVEEFKERVEKELKELEKRVEELEEKSKKIDEYSKEELSDLIVEASEVKRRARELKQEVLAAKDLIPEEERARILKRLEEIIERAQRIAQKFYDKYLSL"}},
  "note": "Whole data set: some 1,800 sequences, median “median log2 fold change of GCK-ALFA target abundance (FLAG IP / Myc IP barcode read proportion)” near 0.14, cut for the lowest 2% near -0.84. The full list was thinned out, with the lowest values kept by preference.",
  "data": [
    {"biological_target": "T1, TRAF2, Q12933", "T1 chain": "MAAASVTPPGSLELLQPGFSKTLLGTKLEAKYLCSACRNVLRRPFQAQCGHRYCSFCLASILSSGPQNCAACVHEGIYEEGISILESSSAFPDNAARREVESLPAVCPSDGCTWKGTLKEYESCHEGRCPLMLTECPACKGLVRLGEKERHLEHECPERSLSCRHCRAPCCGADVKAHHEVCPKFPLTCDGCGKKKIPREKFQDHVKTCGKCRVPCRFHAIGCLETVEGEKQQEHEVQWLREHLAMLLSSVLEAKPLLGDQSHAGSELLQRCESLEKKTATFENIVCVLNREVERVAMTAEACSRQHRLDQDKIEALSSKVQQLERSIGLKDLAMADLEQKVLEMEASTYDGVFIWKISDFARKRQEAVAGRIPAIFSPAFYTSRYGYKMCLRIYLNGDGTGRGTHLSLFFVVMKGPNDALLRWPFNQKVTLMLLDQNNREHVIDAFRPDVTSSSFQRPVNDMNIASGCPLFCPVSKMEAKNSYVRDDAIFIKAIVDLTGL", "assay": "median log2 fold change of GCK-ALFA target abundance (FLAG IP / Myc IP barcode read proportion) (log2 ratio); each designed protein is fused to an ALFA-tag nanobody in HEK293 cells to bring the named protein to FLAG-tagged glucokinase (GCK); Myc marks an untargeted standard; higher = target protein stabilised (more abundant)", "conditions": "target protein: 3xFLAG-MCP-GCK-ALFA reporter; HEK293 landing pad (RPLP)", "procedure,_shortened": "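Binders fused to an ALFA nanobody were recombined as a library into HEK293 landing-pad cells, which were induced with 2 μg mL^−1 doxycycline and then transfected to express a FLAG-tagged target and a Myc-tagged standard. After 48 h, circular RNA barcodes recovered by anti-FLAG and anti-Myc immunoprecipitation of lysates were reverse transcribed, amplified and sequenced. Each binder's target abundance is the median log2 ratio of FLAG to Myc barcode read proportions, from barcodes present at ≥10^−7 in both replicates, binders carrying ≥3 barcodes per replicate, a 10^−6 pseudocount and pooled replicates.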", "values": [
      {"binder": "B1", "median log2 fold change": -0.996},
      {"binder": "B2", "median log2 fold change": 0.0801},
      {"binder": "B3", "median log2 fold change": -0.327},
      {"binder": "B4", "median log2 fold change": -1.16},
      {"binder": "B5", "median log2 fold change": -0.126},
      {"binder": "B6", "median log2 fold change": -0.948},
      {"binder": "B7", "median log2 fold change": -0.375},
      {"binder": "B8", "median log2 fold change": -1.27},
      {"binder": "B9", "median log2 fold change": -0.885},
      {"binder": "B10", "median log2 fold change": 0.00315},
      {"binder": "B11", "median log2 fold change": -0.00384},
      {"binder": "B12", "median log2 fold change": 0.177},
      {"binder": "B13", "median log2 fold change": 0.0128},
      {"binder": "B14", "median log2 fold change": 0.405},
      {"binder": "B15", "median log2 fold change": 0.165},
      {"binder": "B16", "median log2 fold change": -0.171},
      {"binder": "B17", "median log2 fold change": -0.0893},
      {"binder": "B18", "median log2 fold change": -0.45},
      {"binder": "B19", "median log2 fold change": -0.905},
      {"binder": "B20", "median log2 fold change": -0.16},
      {"binder": "B21", "median log2 fold change": 0.144},
      {"binder": "B22", "median log2 fold change": 0.0998},
      {"binder": "B23", "median log2 fold change": -0.267},
      {"binder": "B24", "median log2 fold change": -0.542},
      {"binder": "B25", "median log2 fold change": 0.302},
      {"binder": "B26", "median log2 fold change": 0.107},
      {"binder": "B27", "median log2 fold change": -0.433},
      {"binder": "B28", "median log2 fold change": 0.397},
      {"binder": "B29", "median log2 fold change": 0.0147}
    ]}
  ]
}
